The values below come from the supplement of paper PMC10077471.

In all, about 1,900 compounds were measured (“excess over highest single agent (ExcessHSA) synergy score, 6x6 matrix”: median about -83, lowest 2% from about -370 on). The full list was thinned out, with the lowest values kept by preference.

For this experiment, the system named is NCI-H446. As to the kind of experiment: excess over highest single agent (ExcessHSA) synergy score, 6x6 matrix; higher = less synergy (more negative = stronger synergy). The conditions noted are these: 72 h; CellTiter-Glo viability.
`COC1=C(OC)C(=O)C(C/C=C(\C)CC/C=C(\C)CC/C=C(\C)CC/C=C(\C)CC/C=C(\C)CC/C=C(\C)CC/C=C(\C)CC/C=C(\C)CC/C=C(\C)CCC=C(C)C)=C(C)C1=O` + Cc1sc2c(c1C)C(c1ccc(Cl)cc1)=N[C@@H](CC(=O)OC(C)(C)C)c1nnc(C)n1-2 [NCGC00250412-19]: the “excess over highest single agent” value was -97.2.

For the molecule `COc1cc(OC)c(NC(=O)Nc2cc(C)on2)cc1Cl` + Cc1sc2c(c1C)C(c1ccc(Cl)cc1)=N[C@@H](CC(=O)OC(C)(C)C)c1nnc(C)n1-2 [NCGC00250412-19], the “excess over highest single agent” value was -142.

Consider `Cc1ccc(-c2ncn(-c3ccc(Nc4nccc(-c5cccc(N6CCOCC6)c5)n4)cc3)n2)cn1` + Cc1sc2c(c1C)C(c1ccc(Cl)cc1)=N[C@@H](CC(=O)OC(C)(C)C)c1nnc(C)n1-2 [NCGC00250412-19], for which the “excess over highest single agent” value was -78.7. For the molecule `CO[C@H]1[C@H](O)[C@@H](O)[C@H](n2c3c(Cl)cccc3c3c4c(c5c6cccc(Cl)c6[nH]c5c32)C(=O)NC4=O)O[C@@H]1CO` + Cc1sc2c(c1C)C(c1ccc(Cl)cc1)=N[C@@H](CC(=O)OC(C)(C)C)c1nnc(C)n1-2 [NCGC00250412-19], the “excess over highest single agent” value is -234. Consider `C[C@H](Cc1ccc(O)c(O)c1)[C@@H](C)Cc1ccc(O)c(O)c1` + Cc1sc2c(c1C)C(c1ccc(Cl)cc1)=N[C@@H](CC(=O)OC(C)(C)C)c1nnc(C)n1-2 [NCGC00250412-19], for which the “excess over highest single agent” value is -373. Consider `O=C(O)C(O)Cc1ccc(O)c(O)c1` (configuration not stated) + Cc1sc2c(c1C)C(c1ccc(Cl)cc1)=N[C@@H](CC(=O)OC(C)(C)C)c1nnc(C)n1-2 [NCGC00250412-19], for which the “excess over highest single agent” value was -9.7.

For `N[C@@H](Cc1ccc(O)c(O)c1)C(=O)O` + Cc1sc2c(c1C)C(c1ccc(Cl)cc1)=N[C@@H](CC(=O)OC(C)(C)C)c1nnc(C)n1-2 [NCGC00250412-19], the “excess over highest single agent” value was found to be 57.6.

As to `N#CN=C(NCCCCCCOc1ccc(Cl)cc1)Nc1ccncc1` + Cc1sc2c(c1C)C(c1ccc(Cl)cc1)=N[C@@H](CC(=O)OC(C)(C)C)c1nnc(C)n1-2 [NCGC00250412-19], the “excess over highest single agent” value was -32.9.

Take `C/C=C(/C)C(=O)O[C@H]1C(C)=C[C@]23C(=O)[C@@H](C=C(CO)[C@@H](O)[C@]12O)[C@H]1[C@@H](C[C@H]3C)C1(C)C` + Cc1sc2c(c1C)C(c1ccc(Cl)cc1)=N[C@@H](CC(=O)OC(C)(C)C)c1nnc(C)n1-2 [NCGC00250412-19]: the “excess over highest single agent” value worked out at 104. Next, `O=C(Nc1cccc(Nc2ncc(Br)c(NCCc3cnc[nH]3)n2)c1)N1CCCC1` + Cc1sc2c(c1C)C(c1ccc(Cl)cc1)=N[C@@H](CC(=O)OC(C)(C)C)c1nnc(C)n1-2 [NCGC00250412-19]: -166. The figure for `C[C@@H](N)c1ccc(C(=O)Nc2ccnc3[nH]ccc23)cc1` + Cc1sc2c(c1C)C(c1ccc(Cl)cc1)=N[C@@H](CC(=O)OC(C)(C)C)c1nnc(C)n1-2 [NCGC00250412-19] is 125.

For `Oc1ccc(-c2ccc(-c3cc(Nc4cccc(CNC5CC5)c4)n[nH]3)cc2)c(O)c1` + Cc1sc2c(c1C)C(c1ccc(Cl)cc1)=N[C@@H](CC(=O)OC(C)(C)C)c1nnc(C)n1-2 [NCGC00250412-19], the “excess over highest single agent” value was found to be 79.8.

As for `COc1cccc2nc(-c3cccs3)nc(NN3C(=O)C=C(C)C3=O)c12` + Cc1sc2c(c1C)C(c1ccc(Cl)cc1)=N[C@@H](CC(=O)OC(C)(C)C)c1nnc(C)n1-2 [NCGC00250412-19], the “excess over highest single agent” value was -408. As for `CN(CC(=O)N(Cc1ccc(C2CCCCC2)cc1)c1ccc(C(=O)O)c(O)c1)S(=O)(=O)c1c(F)c(F)c(F)c(F)c1F` + Cc1sc2c(c1C)C(c1ccc(Cl)cc1)=N[C@@H](CC(=O)OC(C)(C)C)c1nnc(C)n1-2 [NCGC00250412-19], the “excess over highest single agent” value is -91.4. Take `Clc1cccc(-n2nnnc2NCc2ccccc2Oc2ccccn2)c1Cl` + Cc1sc2c(c1C)C(c1ccc(Cl)cc1)=N[C@@H](CC(=O)OC(C)(C)C)c1nnc(C)n1-2 [NCGC00250412-19]: the “excess over highest single agent” value is -103.

For the molecule `Cn1cc(C2=C(c3c4n(c5ccccc35)CCC(CN)C4)C(=O)NC2=O)c2ccccc21` (configuration not stated) + Cc1sc2c(c1C)C(c1ccc(Cl)cc1)=N[C@@H](CC(=O)OC(C)(C)C)c1nnc(C)n1-2 [NCGC00250412-19], the “excess over highest single agent” value was -42.8. For `Cc1cnc(Nc2cccc(CN3CCOCC3)c2)nc1Nc1cccc(S(=O)(=O)NC(C)(C)C)c1` + Cc1sc2c(c1C)C(c1ccc(Cl)cc1)=N[C@@H](CC(=O)OC(C)(C)C)c1nnc(C)n1-2 [NCGC00250412-19], the “excess over highest single agent” value turned out to be 108. Take `CC(=O)Nc1sc2c(c1-c1nc3ccccc3s1)CNC2` + Cc1sc2c(c1C)C(c1ccc(Cl)cc1)=N[C@@H](CC(=O)OC(C)(C)C)c1nnc(C)n1-2 [NCGC00250412-19]: the “excess over highest single agent” value came to 354. Take `CC(C)(O)c1cc2nc(-c3cnc(N)nc3)nc(N3CCOCC3)c2s1` + Cc1sc2c(c1C)C(c1ccc(Cl)cc1)=N[C@@H](CC(=O)OC(C)(C)C)c1nnc(C)n1-2 [NCGC00250412-19]: the “excess over highest single agent” value is -253. In the case of `Cc1c(CN2CCN(S(C)(=O)=O)CC2)sc2c(N3CCOCC3)nc(-c3cnc(N)nc3)nc12` + Cc1sc2c(c1C)C(c1ccc(Cl)cc1)=N[C@@H](CC(=O)OC(C)(C)C)c1nnc(C)n1-2 [NCGC00250412-19], the “excess over highest single agent” value was -334. Next, `Cc1c(CN2CCN(C(=O)[C@H](C)O)CC2)sc2c(N3CCOCC3)nc(-c3cnc(N)nc3)nc12` + Cc1sc2c(c1C)C(c1ccc(Cl)cc1)=N[C@@H](CC(=O)OC(C)(C)C)c1nnc(C)n1-2 [NCGC00250412-19]: -434; `CNC(=O)c1c(-c2ccc(F)cc2)oc2cc(N(CCO)S(C)(=O)=O)c(C3CC3)cc12` + Cc1sc2c(c1C)C(c1ccc(Cl)cc1)=N[C@@H](CC(=O)OC(C)(C)C)c1nnc(C)n1-2 [NCGC00250412-19]: -113; `CN[C@H]1CCc2cc(OC)c(OC)c(OC)c2-c2ccc(OC)c(=O)cc21` + Cc1sc2c(c1C)C(c1ccc(Cl)cc1)=N[C@@H](CC(=O)OC(C)(C)C)c1nnc(C)n1-2 [NCGC00250412-19]: -167. Next, `Cc1nc(Nc2n[nH]c3c2CN(C(=O)N[C@H](CN(C)C)c2ccccc2)C3(C)C)c2sccc2n1` + Cc1sc2c(c1C)C(c1ccc(Cl)cc1)=N[C@@H](CC(=O)OC(C)(C)C)c1nnc(C)n1-2 [NCGC00250412-19]: -503; `CN1c2ccccc2C(=O)N2CCc3c([nH]c4ccccc34)[C@@H]21` + Cc1sc2c(c1C)C(c1ccc(Cl)cc1)=N[C@@H](CC(=O)OC(C)(C)C)c1nnc(C)n1-2 [NCGC00250412-19]: -226. For the molecule `O=C1NC(=O)/C(=C/c2cccc(C(F)(F)F)c2)S1` + Cc1sc2c(c1C)C(c1ccc(Cl)cc1)=N[C@@H](CC(=O)OC(C)(C)C)c1nnc(C)n1-2 [NCGC00250412-19], the “excess over highest single agent” value was 75.6. On to `Cn1c2cc([S+](C)[O-])sc2c2cnn(Cc3cccc(N)c3)c(=O)c21` (configuration not stated) + Cc1sc2c(c1C)C(c1ccc(Cl)cc1)=N[C@@H](CC(=O)OC(C)(C)C)c1nnc(C)n1-2 [NCGC00250412-19], for which the “excess over highest single agent” value was -110. As to `CC(=O)NCC(=O)N1[C@@H]2CC[C@H]1c1ccc(Nc3ncc(C(F)(F)F)c(NC4CCC4)n3)cc12` + Cc1sc2c(c1C)C(c1ccc(Cl)cc1)=N[C@@H](CC(=O)OC(C)(C)C)c1nnc(C)n1-2 [NCGC00250412-19], the “excess over highest single agent” value was -534.

For `CS(=O)(=O)c1cccc(CNc2nc(Nc3ccc4c(c3)CCC(=O)N4)ncc2C(F)(F)F)c1` + Cc1sc2c(c1C)C(c1ccc(Cl)cc1)=N[C@@H](CC(=O)OC(C)(C)C)c1nnc(C)n1-2 [NCGC00250412-19], the “excess over highest single agent” value came to 58.6. As for `CN(c1ncccc1CNc1nc(Nc2ccc3c(c2)CC(=O)N3)ncc1C(F)(F)F)S(C)(=O)=O` + Cc1sc2c(c1C)C(c1ccc(Cl)cc1)=N[C@@H](CC(=O)OC(C)(C)C)c1nnc(C)n1-2 [NCGC00250412-19], the “excess over highest single agent” value is -151.

As for `COC(=O)c1ccc2c(C(=Nc3ccc(N(C)C(=O)CN4CCN(C)CC4)cc3)c3ccccc3)c(O)[nH]c2c1` + Cc1sc2c(c1C)C(c1ccc(Cl)cc1)=N[C@@H](CC(=O)OC(C)(C)C)c1nnc(C)n1-2 [NCGC00250412-19], the “excess over highest single agent” value is -229. The figure for `CNC(=O)c1ccc2c(C(=Nc3cccc(CN(C)C)c3)c3ccccc3)c(O)[nH]c2c1` + Cc1sc2c(c1C)C(c1ccc(Cl)cc1)=N[C@@H](CC(=O)OC(C)(C)C)c1nnc(C)n1-2 [NCGC00250412-19] is 93.9. In the case of `CCS(=O)(=O)Nc1ccc2[nH]c(O)c(C(=Nc3ccc(CN4CCCCC4)cc3)c3ccccc3)c2c1` + Cc1sc2c(c1C)C(c1ccc(Cl)cc1)=N[C@@H](CC(=O)OC(C)(C)C)c1nnc(C)n1-2 [NCGC00250412-19], the “excess over highest single agent” value is -393.

With `COc1ccc(-c2ccc3ncc4c(c3c2)n(-c2ccc(N3CCNCC3)c(C(F)(F)F)c2)c(=O)n4C)cn1` + Cc1sc2c(c1C)C(c1ccc(Cl)cc1)=N[C@@H](CC(=O)OC(C)(C)C)c1nnc(C)n1-2 [NCGC00250412-19], the “excess over highest single agent” value was -20.2. Next, `COc1cc(C(C)C)c(Oc2cnc(NC(CO)CO)nc2N)cc1I` + Cc1sc2c(c1C)C(c1ccc(Cl)cc1)=N[C@@H](CC(=O)OC(C)(C)C)c1nnc(C)n1-2 [NCGC00250412-19]: -119. The figure for `OCc1ccc(-c2ccc(-c3ccc(CO)s3)o2)s1` + Cc1sc2c(c1C)C(c1ccc(Cl)cc1)=N[C@@H](CC(=O)OC(C)(C)C)c1nnc(C)n1-2 [NCGC00250412-19] is 33.9; for `C/C=C1\NC(=O)[C@H]2CSSCC/C=C/[C@H](CC(=O)N[C@H](C(C)C)C(=O)N2)OC(=O)[C@H](C(C)C)NC1=O` + Cc1sc2c(c1C)C(c1ccc(Cl)cc1)=N[C@@H](CC(=O)OC(C)(C)C)c1nnc(C)n1-2 [NCGC00250412-19] it is -38.7.
